Sampled rows, rich in hits. Any-hit rate of the full collection: about 2.2%.
iPSC survival up = increases survival of single human iPS cells; survival enhancement, % at 20 µM; hiPSC single-cell survival, ATPlite luminescence; 100% = ROCK inhibitor wells, 0% = DMSO; actives 0.044% (n = 360,000); in the data active means survival enhancement above about 18%;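 further: cells exposed to compounds for 16 hours before the ATP read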
H9c2 protect = protects H9c2 cardiomyocytes from peroxide injury; actives 0.63% (n = 360,000); H2O2 injury protection, ATPLite, 2 h; protection from H2O2 cell death, % at 20 µM;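 active means compounds giving at least 50% protection of heart cells from peroxide-induced death in the single-dose screen, raw or plate-pattern-corrected value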;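 further: 0% = DMSO wells with peroxide and 100% = DMSO wells without peroxide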
ABCB6 inh MLPCN = human ABCB6 transporter inhibition; Q9NP58; K562-ABCB6 porphyrin accumulation, flow cytometry, 1 h; stronger effect = lower value; fluorescence ratio to DMSO, % at 10 µM; actives 0.19% (n = 360,000);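 active means fluorescence ratio to DMSO below 75%, the collection mean minus 3 SD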;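 further: signal is porphyrin accumulated inside mitochondria; 100% equals median channel fluorescence of DMSO control wells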
Target sequence (Q9NP58 whole entry, looked up): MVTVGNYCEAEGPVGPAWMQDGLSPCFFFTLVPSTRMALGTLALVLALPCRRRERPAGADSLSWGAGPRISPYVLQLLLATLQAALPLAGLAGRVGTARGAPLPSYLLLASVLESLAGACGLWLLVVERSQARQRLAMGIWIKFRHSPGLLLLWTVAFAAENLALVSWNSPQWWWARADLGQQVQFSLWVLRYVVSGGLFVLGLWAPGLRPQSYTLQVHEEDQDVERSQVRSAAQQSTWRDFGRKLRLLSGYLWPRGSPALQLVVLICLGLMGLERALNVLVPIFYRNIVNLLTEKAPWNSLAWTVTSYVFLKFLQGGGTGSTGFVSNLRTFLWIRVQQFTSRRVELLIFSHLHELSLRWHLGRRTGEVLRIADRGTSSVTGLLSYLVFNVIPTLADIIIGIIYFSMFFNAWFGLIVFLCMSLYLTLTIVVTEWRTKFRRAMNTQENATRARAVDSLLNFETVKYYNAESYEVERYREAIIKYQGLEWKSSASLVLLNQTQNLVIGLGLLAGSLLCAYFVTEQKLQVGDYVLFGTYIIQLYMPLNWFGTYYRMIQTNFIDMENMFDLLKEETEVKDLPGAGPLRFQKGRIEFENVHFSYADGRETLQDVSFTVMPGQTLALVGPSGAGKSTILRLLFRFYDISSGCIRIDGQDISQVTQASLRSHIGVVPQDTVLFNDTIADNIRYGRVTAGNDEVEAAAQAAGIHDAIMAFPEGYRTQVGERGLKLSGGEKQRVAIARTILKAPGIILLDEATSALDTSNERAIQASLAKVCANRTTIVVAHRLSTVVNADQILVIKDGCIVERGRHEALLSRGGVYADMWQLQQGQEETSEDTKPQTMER
Myeloid diff MLP = promotes myeloid progenitor differentiation | ER-HoxA9 myeloid progenitors, lysozyme-GFP differentiation, flow cytometry | calls only at 10 µM | actives 1% (n = 360,000);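 active means normalized GFP-positive differentiation at or above the plate's own cutoff, the solvent-only control mean plus 3 SD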;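 further: cells exposed to compound for four days before flow analysis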
beta cell repl = inducers of beta-cell replication in MIN6 cells. MIN6 cells proliferation, ATPlite luminescence, 48 h; cells starved in 0.2% serum; 100% = growth in 10% serum. proliferation, % at 10 µM. actives 0.29% (n = 330,000);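 active means compounds whose signal lies at least 3.5 SD above the mean of all wells on their plate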;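 further: 0% = DMSO-treated cells in low-serum medium and 100% = 10% serum control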
Myeloid diff CP1 = compounds promoting myeloid differentiation; AID 651706; shares compounds with Myeloid diff MLP; ER-HoxA9 myeloid progenitors, GFP/Mac1 double-positive flow; actives 2% (n = 2,300); calls only;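 active means share of green or green-and-red cells above 9 and 9% in run 1 or 4 and 3% in run 2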
GFP autofluor = flagged as fluorescent in myeloid differentiation counter-screen | shares compounds with Myeloid diff MLP | ER-HoxA9 myeloid progenitors, no estrogen, GFP autofluorescence flow cytometry; vehicle wells 0%, positive control 100% | fluorescence response, % (concentration not given with the values) | actives 7.4% (n = 2,300);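 active means over 5% cells positive for green fluorescent reporter, or over 2% positive for both it and APC stain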;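 further: range taken on the double positive population between DMSO and positive control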
* marks the source's active call; other numbers are inactive results.

For CCOc1ccc(N=Cc2c(O)n(Cc3ccccc3)c(=S)[nH]c2=O)cc1 the results were iPSC survival up 0.0, H9c2 protect -2.1, ABCB6 inh MLPCN 100.0, Myeloid diff MLP inactive and beta cell repl -4.4.
`CC(=O)Nc1ccc([As](=O)(O)c2ccc([N+](=O)[O-])cc2)cc1` gave iPSC survival up -0.4, H9c2 protect -3.7, ABCB6 inh MLPCN 101.0, Myeloid diff MLP inactive, beta cell repl -0.1, Myeloid diff CP1 inactive and GFP autofluor 0.2.
For CCCCn1c(=O)c(C(=O)Nc2ccccc2C)c(O)c2ccccc21 the results were iPSC survival up -0.1, H9c2 protect 30.8, ABCB6 inh MLPCN 96.0, Myeloid diff MLP inactive and beta cell repl -4.3.
CC(C)CCn1c(=O)c(C(=O)Nc2ccccc2S(N)(=O)=O)c(O)c2ccccc21 was read as iPSC survival up -0.6, H9c2 protect -14.3, ABCB6 inh MLPCN 100.0, Myeloid diff MLP inactive, beta cell repl -5.8, Myeloid diff CP1 inactive and GFP autofluor 8.6*.
Cc1cc(C)cc(N2C(=O)NC(=O)/C(=C\c3cccn3-c3ccc(Cl)cc3)C2=O)c1 was read as iPSC survival up 3.5, H9c2 protect 0.2, ABCB6 inh MLPCN 99.0, Myeloid diff MLP inactive, beta cell repl -6.6, Myeloid diff CP1 inactive and GFP autofluor 0.0.
For O=C(NCC(c1cccnc1)N1CCN(c2ccc(F)cc2)CC1)Oc1ccccc1 (configuration not stated) the results were iPSC survival up -0.9, H9c2 protect -6.2, ABCB6 inh MLPCN 86.0, Myeloid diff MLP inactive, beta cell repl -2.4, Myeloid diff CP1 inactive and GFP autofluor 1.8.
CCCCCn1c(=O)c(C(=O)Nc2ccccc2Cl)c(O)c2ccccc21 was read as iPSC survival up 0.8, H9c2 protect 25.1, ABCB6 inh MLPCN 98.0, Myeloid diff MLP active, beta cell repl -0.9, Myeloid diff CP1 inactive and GFP autofluor 0.0.
`O=C1NC(=O)N(Cc2ccccc2)C(=O)/C1=C/C=C/c1ccco1` gave iPSC survival up 0.0, H9c2 protect -8.9, ABCB6 inh MLPCN 101.0, Myeloid diff MLP inactive, beta cell repl -7.2, Myeloid diff CP1 inactive and GFP autofluor 0.3.
Cc1ccc(OCC(=O)Nc2ccc(Cl)cc2C(=O)c2ccccc2)cc1 was read as iPSC survival up -1.0, H9c2 protect -7.1, ABCB6 inh MLPCN 97.0, Myeloid diff MLP inactive and beta cell repl -1.8.
`CC(=O)C1C2c3ccccc3OC1(C)N=c1s/c(=C/c3cnn(C)c3)c(=O)n12` (configuration not stated) gave iPSC survival up -2.8, H9c2 protect -1.8, ABCB6 inh MLPCN 102.0, Myeloid diff MLP inactive and beta cell repl -3.6.
For C=CCn1c(O)c(/C=C/C=Nc2ccccc2)c(=O)[nH]c1=O the results were iPSC survival up -1.5, H9c2 protect 6.8, ABCB6 inh MLPCN 116.0, Myeloid diff MLP inactive and beta cell repl 0.0.
Screening COc1ccc(-n2c(O)c(/C=C/C=Nc3ccccc3)c(=O)[nH]c2=O)cc1 returned iPSC survival up 0.5, H9c2 protect 0.2, ABCB6 inh MLPCN 107.0, Myeloid diff MLP inactive, beta cell repl 0.0, Myeloid diff CP1 inactive and GFP autofluor 97.2*.
Screening CN1CCC23c4c5ccc(O)c4O[C@@H]2[C@H](O)C=CC3C1C5 (some centres not stated) returned iPSC survival up 0.5, H9c2 protect 2.0, ABCB6 inh MLPCN 94.0 and beta cell repl -0.2.
`Cc1ccc(-n2c(O)c(/C=C/C=Nc3ccccc3)c(=O)[nH]c2=O)cc1` gave iPSC survival up -2.3, H9c2 protect 10.9, ABCB6 inh MLPCN 113.0, Myeloid diff MLP inactive, beta cell repl 0.0, Myeloid diff CP1 inactive and GFP autofluor 4.8.
Screening O=c1[nH]c2ccccc2n1C1CCN(Cc2ccc(-c3nc4ccc(F)cc4nc3-c3ccccc3)cc2)CC1 returned iPSC survival up -0.7, ABCB6 inh MLPCN 91.0, Myeloid diff MLP active, Myeloid diff CP1 inactive and GFP autofluor 1.4.
For CN(C)[C@@H]1C(=O)C(C(N)=O)=C(O)[C@@]2(O)C(=O)C3=C(O)c4c(O)ccc(Cl)c4[C@@](C)(O)[C@H]3C[C@@H]12 the results were iPSC survival up -1.1, H9c2 protect -3.3, ABCB6 inh MLPCN 101.0 and Myeloid diff MLP inactive.
Screening CN(C)C(=O)Oc1ccc([N+](=O)[O-])cc1 returned iPSC survival up 1.7, H9c2 protect 3.9, ABCB6 inh MLPCN 98.0, Myeloid diff MLP inactive and beta cell repl -1.0.
Screening O=c1[nH]c(=O)n(C2CCCCC2)c(O)c1/C=C/C=Nc1ccccc1 returned iPSC survival up 0.5, H9c2 protect 7.4, ABCB6 inh MLPCN 108.0, Myeloid diff MLP active, beta cell repl 6.0, Myeloid diff CP1 inactive and GFP autofluor 7.5*.
For Cc1ccc2nc(-c3ccc(CN4CCC(n5c(=O)[nH]c6ccccc65)CC4)cc3)c(-c3ccccc3)nc2c1 the results were iPSC survival up 0.8, ABCB6 inh MLPCN 96.0 and Myeloid diff MLP inactive.
`Cc1ccc(C(=O)Nc2ccc(Cl)cc2C(=O)c2ccccc2)cc1` gave iPSC survival up 4.0, H9c2 protect -11.8, ABCB6 inh MLPCN 105.0, Myeloid diff MLP inactive, beta cell repl -5.0, Myeloid diff CP1 inactive and GFP autofluor 5.1*.
For O=c1[nH]c(=O)n(-c2ccccc2)c(O)c1/C=C/C=Nc1ccccc1 the results were iPSC survival up -1.2, H9c2 protect -1.2, ABCB6 inh MLPCN 115.0, Myeloid diff MLP inactive and beta cell repl 0.0.
Screening C=CCn1c(O)c(C=NCCCOc2ccc(CC)cc2)c(=O)[nH]c1=S returned iPSC survival up 6.2, H9c2 protect -9.3, ABCB6 inh MLPCN 118.0, Myeloid diff MLP active, beta cell repl -1.9, Myeloid diff CP1 inactive and GFP autofluor 0.5.
`Cc1ncc(C(=O)O)n1C(C)c1ccccc1` (configuration not stated) gave iPSC survival up 3.3, H9c2 protect 0.1, ABCB6 inh MLPCN 101.0 and Myeloid diff MLP inactive.
For O=C1NC(=O)N(CCC2=CCCCC2)C(=O)/C1=C\c1cccs1 the results were iPSC survival up -1.1, H9c2 protect 5.6, ABCB6 inh MLPCN 103.0, Myeloid diff MLP inactive, beta cell repl 0.0, Myeloid diff CP1 inactive and GFP autofluor 1.2.
COc1ccccc1CCNCc1cc2c(cc1[N+](=O)[O-])OCO2 was read as iPSC survival up -2.2, H9c2 protect 24.2, ABCB6 inh MLPCN 106.0, Myeloid diff MLP inactive and beta cell repl -0.4.

Screens from PubChem BioAssay.
